According to PubChem BioAssay (EPA / NIEHS):
Active and inactive are the calls of the source. Rule for the calls: active = hit-call score of the fitted dose curve at least 0.9, where 1 is the maximum; inactive = score below 0.9.

Assay: BSK_3C_VCAM1: BioMAP Diversity Plus: 3C Assay for Vascular cell adhesion molecule 1 (VCAM1) Biomarker Activity (AID 2282999)
Conditions: BioMAP 3C HUVEC, VCAM1 ELISA, cytokine-stimulated; actives raise or lower the signal
Protocol: BSK_3C is a cell-based, multiplexed-readout assay that uses umbilical vein endothelium, a human vascular primary cell, with measurements taken at 24 hours after chemical dosing in a 96-well plate.BSK_3C_VCAM1 is an assay component measured in the BSK_3C assay. It measures VCAM-1 antibody related to regulation of gene expression using ELISA technology.Data from the assay component BSK_3C_VCAM1 was analyzed into 1 assay endpoint. This assay endpoint, BSK_3C_VCAM1, was analyzed with bidirectional fitting relative to DMSO as the negative control and baseline of activity. Using a type of binding reporter, gain or loss-of-signal activity can be used to understand changes in the signaling as they relate to the gene VCAM1. Furthermore, this assay endpoint can be referred to as a primary readout, because this assay has produced multiple assay endpoints where this one serves a signaling function. To generalize the intended target to other relatable targets, this assay endpoint is annotated to the cell adhesion molecules intended target family, where the subfamily is Immunoglobulin CAM.
The levels of cell surface (or secreted, indicated by the prefix "s") biomarker endpoints were measured by ELISA. Overt cytotoxicity to cells in confluent adherent cultures (all systems other than the BT system) was assessed by measuring total protein levels using sulforhodamine B (SRB) staining in parallel cultures at the time of biomarker measurements, indicated as SRB endpoints. For proliferation assays for adherent cell types, individual cell types are cultured at sub-confluence and relative cell numbers quantified by SRB staining at time points optimized for each system (48 h: 3C and CASM3C systems; 72 h: BT and HDF3CGF systems; 96 h: SAg system). SRB was performed by staining cells with 0.1% SRB after fixation with 10% TCA and reading wells at 560 nm.Viability and proliferation of PBMC (T cells) was quantified by Alamar Blue reduction for the SAg and BT systems. For PBMC viability (referred to as PBMC Cytotoxicity within the assay endpoint names), cells were plated (75,000/well in a 96-well plate) and then chemical samples added for 1 h before addition of activators, SEB and TSST-1 (20 ng/mL final concentration each). Cells were incubated for 90 h. Then, Alamar Blue (20 uL/well) (Invitrogen, Cat DAL1100) was added for 6 h, and the plates were read with a fluorescence microplate reader at 546/580 nm (excitation/emission). For PBMC proliferation, cells were plated and activated as above but incubated for only 16 h prior to addition of Alamar Blue. Plates were read after 6 h.

| Compound | outcome | AC50 |
| --- | --- | --- |
| CN(CCOc1ccc(CC2SC(=O)NC2=O)cc1)c1ccccn1 (stereo not given) | inactive |  |
| CC(C)c1ccc(C(C)C)cc1 |  | 35.3 µM (active) |
| CC(C)Oc1ccccc1O | inactive |  |
| C=C[Si](OCC)(OCC)OCC | inactive |  |
| O=[N+]([O-])c1cc(C(F)(F)F)ccc1Cl | inactive |  |
| CC(C)(COC(=O)c1ccccc1)COC(=O)c1ccccc1 | inactive |  |
| CCCCCCCCC=O | inactive |  |
| CC(=O)O[C@]1(C(C)=O)CC[C@H]2[C@@H]3C[C@H](C)C4=CC(=O)CC[C@]4(C)[C@H]3CC[C@@]21C | inactive |  |
| Nc1cc([N+](=O)[O-])ccc1Cl | inactive |  |
| CCc1c(C)cc(N)c(CC)c1N | inactive |  |
| CCCCC/C=C/C=C/C=O |  | 29.3 µM (active) |
| Cc1ccc2n[nH]nc2c1 | inactive |  |
| CCCCCCCCCCCCCCCCCC(=O)OCC(CC)CCCC (stereo not given) | inactive |  |
| CC1COc2ccccc2N1C(=O)C(Cl)Cl (stereo not given) |  | 11.3 µM (active) |
| N#Cc1ccc(CC(=NNC(=O)Nc2ccc(OC(F)(F)F)cc2)c2cccc(C(F)(F)F)c2)cc1 | inactive |  |
| OC[C@H]1O[C@H](O[C@]2(CCl)O[C@H](CCl)[C@@H](O)[C@@H]2O)[C@H](O)[C@@H](O)[C@H]1Cl | inactive |  |
| O=P(c1ccccc1)(c1ccccc1)c1ccccc1 | inactive |  |
| CC1CCC(C(C)CS)CC1S (stereo not given) |  | 30 µM (active) |
| O=C(O)c1cn(C2CC2)c2cc(N3CCNCC3)c(F)cc2c1=O | inactive |  |
| C=CCOC(=O)CCC1CCCCC1 | inactive |  |

| Compound | outcome | AC50 |
| --- | --- | --- |
| Cc1ccc(Nc2ccc(O)c3c2C(=O)c2ccccc2C3=O)cc1 | inactive |  |
| c1ccc2c(c1)c1cccc3ccc4cccc2c4c31 | inactive |  |
| CC(=O)/C=C/C1=C(C)CCCC1(C)C | inactive |  |
| CCCCCCCCCC=O | inactive |  |
| CC(=O)OCCC(C)CC(C)(C)C (stereo not given) | inactive |  |
| O=C(O)C[C@H](O)C[C@H](O)/C=C/c1c(C2CC2)nc2ccccc2c1-c1ccc(F)cc1 | inactive |  |
| BrC1CCC(Br)C(Br)CCC(Br)C(Br)CCC1Br (stereo not given) |  | 4.6 µM (active) |
| O=C1OC2(c3cc(Br)c(O)c(Br)c3Oc3c2cc(Br)c(O)c3Br)c2c(Cl)c(Cl)c(Cl)c(Cl)c21 |  | 4.58 µM (active) |
| CCn1c2ccccc2c2cc(N)ccc21 | inactive |  |
| CC[Si](OC(C)=O)(OC(C)=O)OC(C)=O | inactive |  |
| Nc1cc([N+](=O)[O-])ccc1O | inactive |  |
| O=C(O)c1cn(-c2ccc(F)cc2)c2cc(N3CCNCC3)c(F)cc2c1=O | inactive |  |
| OC1OC[C@@H](O)[C@H](O)[C@H]1O (stereo not given in full) | inactive |  |
| CC(=O)[C@H]1CC[C@H]2[C@@H]3CC=C4C[C@@H](O)CC[C@]4(C)[C@H]3CC[C@]12C | inactive |  |
| O=C(O)c1ccc([N+](=O)[O-])cc1 | inactive |  |
| NCCNCCN | inactive |  |
| COc1cc(C=O)ccc1OC(=O)C(C)C | inactive |  |
| c1ccc2sc(SN(C3CCCCC3)C3CCCCC3)nc2c1 | inactive |  |
| C#C[C@]1(O)CC[C@H]2[C@@H]3CCC4=Cc5oncc5C[C@]4(C)[C@H]3CC[C@@]21C | inactive |  |
| Cc1ccc(O)c(C(C)(C)C)c1 |  | 30 µM (active) |
